Consider 25 compounds from PubChem BioAssay AID1626 (SRMLSC, 2009).

The campaign covered roughly 220,000 compounds. About 2,000 (0.91%) were called active. About 2% were inconclusive and are not listed. The list is a sample of the results. Results with a measured potency or affinity are listed apart. A number with no mark means an inactive call. Cut-off read from the data, not from the text of the source: inconclusive = inhibition above about 80% without an active follow-up result; inactive = below that; test concentration not stated here.

The assay is described as follows: M. tuberculosis H37Rv growth inhibitors, H37Rv strain (AID 1626).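 Note: bacteria incubated seven days before Alamar blue readout; 0% = bacteria only wells and 100% = bacteria with antibiotic wells.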 The note with it: stronger effect = higher value, concentration not given here.
As a reminder, the inhibition is the change of the read-out against control, counted positive when it falls. In the case of `O=C(NC(=S)NCCSc1ccccc1)c1cccnc1`, the inhibition was 4.56%. The same measure for `COc1ccc(S(=O)(=O)NC2CCCCC2)cc1-n1cnnn1`: -10.3%.

For `Fc1cccc(Cl)c1/C=N/Nc1ccccn1`, the inhibition was 3.42%. The same measure for `COc1ccc(Cn2c(O)c(/C=N/NC(=O)c3ccccc3)c(=O)[nH]c2=O)cc1`: -2.76%; for `Cn1c(O)c(/C=C2/C=CC=N2)c(=O)[nH]c1=O`: 1.64%.

For `O=c1[nH]c(=O)n(Cc2ccccc2Cl)c(O)c1C=Nc1ccc(F)cc1`, the inhibition was 3.81%.

Turning to `C=CCn1c(O)c(/C=C2/C=CC=N2)c(=O)[nH]c1=O`, the inhibition is 49%. The same measure for `O=C(NC1CCCCC1)N1CCCc2ccccc21`: -7.82%. As for `Cc1ccc(CC2C(=O)N(CC(=O)O)C(=O)C2C)cc1` (stereo not given), the inhibition is -14.9%. Then `CCCCNC(=O)Nc1ccccn1`, with -6.21%; and `O=C(Nc1ccccn1)C(=O)Nc1ccccn1`, with -5%. With `CC(O)Cc1cn([C@@H](CCCCNC(=O)OC(C)(C)C)C(=O)N2CCN(C(=O)OC(C)(C)C)CC2)nn1` (stereo not given in full), the inhibition was -10.7%. Then `CO/C=C/C#CC1(O)CCN(C)CC1`, with -1.81%.

With `O=C(NCC1CCCO1)c1cc(C(=O)c2ccc(Cl)cc2Cl)c[nH]1` (stereo not given), the inhibition is 2.36%. Then `COCCCNC(=S)Nc1ccc(C)cc1`, with -3.56%; and `COc1ccc(C(CCN2CCOCC2)c2c(OC)cc(OC)c3c(C)cc(=O)oc23)cc1` (stereo not given), with -3.23%; and `CCCCCc1cc(=O)oc2c(C(CCN3CCN(c4ccccc4)CC3)c3ccc4c(c3)OCO4)c(OC)cc(OC)c12` (stereo not given), with 22.5%. The same measure for `COc1cc(OC)c2c(C)cc(=O)oc2c1C(CCN1CCOCC1)c1ccc(N(C)C)cc1` (stereo not given): -12.1%; for `COc1ccc(C(CCN2CCCC(C)C2)c2c(OC)cc(OC)c3c2OC(=O)CC3c2cc(OC)c(OC)c(OC)c2)cc1` (stereo not given): -7.36%; for `COc1cc(OC)c2ccc(=O)oc2c1C(CCN1CCCC(C)C1)c1ccc(N(C)C)cc1` (stereo not given): -10.1%. Then `COc1ccc(C(CCN2CCCC(C)C2)c2c(OC)cc(OC)c3c(C)cc(=O)oc23)cc1` (stereo not given), with 1.05%; and `CCCCCc1cc(=O)oc2c(C(CCN3CCN(c4ccccc4)CC3)c3ccc(N(C)C)cc3)c(OC)cc(OC)c12` (stereo not given), with 12.8%. In the case of `COc1cc(OC)c2ccc(=O)oc2c1C(CCN1CCCC1)c1ccc(N(C)C)cc1` (stereo not given), the inhibition is -8.24%. The same measure for `N/C(=N/OC(=O)c1ccccc1F)c1nonc1N`: 1.17%; for `S=C(NCC1CCCO1)N1CCN(Cc2ccccc2Cl)CC1` (stereo not given): -6.51%.
